Measured values as given in PubChem BioAssay (NCI).
The panel holds about 83,000 compounds, 20% with a hit somewhere; the sample as a whole holds those more often.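 Values shown are percent growth following 48 h exposure of cells in 96-well plates to a single concentration of compound; below 10 was considered active.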 Values without a mark were called inactive. The source made the active and inactive calls.

Tested on: HL-60(TB) leukemia
Assay: NCI-60 one-dose screen, 48 h (100 = growth as untreated, 0 = no growth, -100 = all killed)
Conditions: 10 µM unless noted

SMILES | growth
Cc1ccc2[nH]c(=O)c3c(c2c1)OC(N)=C(C#N)C31C(=O)c2cccc3cccc1c23 (stereo not given) | 98.6%
O=[N+]([O-])c1ccc(Oc2cccc(C(F)(F)F)c2)c([N+](=O)[O-])c1 | 14.3%
C#CCOc1cccc(-c2ncc3cc(NC(=O)CCl)ccc3n2)c1 | 14.3%
N#CC(C#N)N=Nc1ccc(Cl)cc1 | -26.8% (active)
O=C(CSc1nc(-c2ccccc2)cc(=O)[nH]1)Nc1nc(-c2ccccc2)cs1 | 95.7%
C=C1C(=O)O[C@@H]2[C@@H]3O[C@@](C)(CC/C=C(\C)CCC[C@@H]2C)[C@H](O)C[C@@H]13 | 14.4%
Clc1cc(Cl)c(OCC#CI)cc1Cl | 47.6%
CCCCCCNC(=O)Oc1ccc(/C(=C(\C)c2ccc(OC)cc2)c2ccc(OCCN3CCCCC3)cc2)cc1 | 46.3%
CC1(c2ccc3ccccc3c2)CCC(=O)O1 (stereo not given) | 92.7%
O=C1NC(=C(Cl)Cl)/C(=N\S(=O)(=O)NCc2ccccc2)N1 | 97%
CCN(Cc1ccccc1)C1CCN(Cc2cc(Br)ccc2O)CC1 | 50.1%
COc1cc(/C=C/C(=O)CC(=O)/C=C/c2ccc(OC(=O)CCNC34CC5CC(CC(C5)C3)C4)c(OC)c2)ccc1OC(=O)CCNC12CC3CC(CC(C3)C1)C2 | -24% (active)
Nc1ccc(Br)cn1 | 75.5%
N#Cc1c(N2CCOCC2)nc(=S)[nH]c1-c1ccccc1 | 70.2%
Cn1c(-c2ccccc2)cc(=O)cc1-c1ccccc1 | 99.8%
CCCNS(=O)(=O)c1ccc(Cl)cc1 | 105%
CCOc1ccc(N2C(=O)CCSC2=S)cc1 | 99.7%
CSc1nn2c(-c3ccc4ccccc4c3)ccnc2c1C#N | 14.1%
C/C=C(/C)C(=O)O[C@@H]1CC(C)(C)CC2C34OC(=O)[C@@]21CC[C@@]3(C)[C@]1(C)CCC2C(C)(C)C(=O)CC[C@]2(C)C1C[C@@H]4O (stereo not given in full) | 6.92% (active)
COC(=O)c1nc(=S)[nH]c(C(=O)OC)c1C(=O)c1ccc(Cl)c(Cl)c1 | 101%

SMILES | growth
CC(C)(C)c1ccc(N2CSC(=S)N(c3ccc(C(C)(C)C)cc3)C2)cc1 | 92.7%
COc1cc2ncnc(Nc3cccc(Cl)c3F)c2cc1OC(=O)N1CCN(C)C[C@H]1C | 102%
Cc1cc(N/N=C/c2nc(-c3ccccc3)oc2C)c2cc(Cl)ccc2n1 | -37.4% (active)
CC(C)N(Cc1ccccc1)c1c(Cl)ssc1=O | 113%
CCN(CC)c1ccc2nc3c4ccccc4c(=NC(=O)c4ccccc4-c4c5ccc(N(CC)CC)cc5[o+]c5cc(N(CC)CC)ccc45)cc-3oc2c1 | -69.7% (active)
CCCCc1n(Cc2ccc3ccccc3c2)c2ccccc2[n+]1Cc1ccc2ccccc2c1 | -59.2% (active)
COc1ccccc1N1CCN(C(CNS(=O)(=O)c2ccc(Cl)cc2)c2cccnc2)CC1 (stereo not given) | 66.1%
Cc1cc(C(=O)Nc2ncnc3nc[nH]c23)no1 | 91.1%
CC(=O)c1cnc(-c2ccccc2)nc1CBr | 41.5%
C=C1C(=O)O[C@H]2[C@H]1CC/C(COC(=O)/C=C\C(=O)NCc1ccc(Cn3c(=O)sn(CCCCC)c3=O)cc1)=C\CC[C@@]1(C)O[C@@H]21 | -17.6% (active)
O=C(CSc1nccc(Nc2ccc(S(=O)(=O)Nc3nccs3)cc2)n1)c1ccc(F)cc1 | 104%
Cc1cc(O)c(C2=NN(c3ccc(S(N)(=O)=O)cc3)C(c3ccc(N(C)C)cc3)C2)c(C)c1Cl (stereo not given) | 24.1%
Nc1ccc(C2c3ccccc3Oc3ccccc32)cc1 | 115%
COc1ccc(C(=O)c2sc3nc(-c4cccs4)ccc3c2N)cc1OC | 23.3%
Cc1cccc(C)c1NC(=O)Nc1ccccc1 | 104%
O=C(CN1C(=O)NC2NC(=O)NC21)N/N=C/c1cccc([N+](=O)[O-])c1 (stereo not given) | 99.1%
O=C1/C(=C/c2ccc(O)cc2)CSc2ccc(Cl)cc21 | 22.7%
O=C(NC1CCS(=O)(=O)C1)c1ccc(C(=O)c2ccccc2)cc1 (stereo not given) | 191%
O=C(CNC(=O)c1cccc2ccccc12)Nc1ccccc1Oc1cccc(O)c1 | -24.1% [5 µM] (active)
S=C(c1ccccc1)N1CCN(c2cccc(Cl)c2)CC1 | 90.5%
